FBW7 act: FBW7 E3 ligase activators, primary screen, biochemical, AlphaScreen, human; AlphaScreen FBW7–phospho-cyclin E peptide binding, activator screen; normalized activity (activation), % at 26.1 µM; 650,000 compounds, 0.13% hits; F-box/WD repeat-containing protein 7 (Homo sapiens), Q969H0; in the data active = normalized activity above about 1.9%;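 note: purified mutant Fbw7 with reduced substrate affinity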
GPR151 ag: activators of human GPR151, primary screen, cell-based, PathHunter beta-arrestin, luminescence. G-protein coupled receptor 151 (Homo sapiens), Q8TDV0. PathHunter beta-arrestin GPR151 cells. activation, % at 11.2 µM. 650,000 compounds, 1% hits. AID 1508602, 2020; in the data active = activation above about 4.9%;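 note: 0% = median of compound wells and 100% = cells with positive control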
MITF inh: MITF inhibitors, primary screen, biochemical, AlphaScreen, human. Microphthalmia-associated transcription factor (Homo sapiens), O75030. AlphaScreen MITF homodimerization, bead proximity signal. AID 1259374, 2018. inhibition, % at 2.6 µM. 650,000 compounds, 0.91% hits; in the data active = inhibition above about 50%;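 note: 0% = vehicle wells with protein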
Target sequence (O75030 whole entry, looked up): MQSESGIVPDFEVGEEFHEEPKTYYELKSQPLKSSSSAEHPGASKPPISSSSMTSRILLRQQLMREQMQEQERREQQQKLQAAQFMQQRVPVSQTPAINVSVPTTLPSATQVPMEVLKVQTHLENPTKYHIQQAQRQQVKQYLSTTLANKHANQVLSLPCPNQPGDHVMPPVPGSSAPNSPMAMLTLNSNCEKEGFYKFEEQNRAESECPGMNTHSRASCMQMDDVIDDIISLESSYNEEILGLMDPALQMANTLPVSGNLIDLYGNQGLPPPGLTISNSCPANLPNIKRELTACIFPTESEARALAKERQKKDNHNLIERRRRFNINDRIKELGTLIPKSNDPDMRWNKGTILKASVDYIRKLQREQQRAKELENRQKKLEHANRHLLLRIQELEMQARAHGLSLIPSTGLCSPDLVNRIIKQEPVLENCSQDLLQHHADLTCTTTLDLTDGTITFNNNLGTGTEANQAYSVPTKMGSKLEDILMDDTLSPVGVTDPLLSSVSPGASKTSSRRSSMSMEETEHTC
TEAD-YAP block: TEAD-YAP interaction inhibition, primary screen, TEAD-YAP interaction inhibitor project, luminescence, HEK-TIYL cells; inhibition, % at 9.12 µM; TEAD-Gal4/YAP UAS-luciferase luminescence; 640,000 compounds, 1.4% hits; AID 1259422, 2018; in the data active = inhibition above about 32%;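 note: 0% = median of test compound wells and 100% = reference inhibitor wells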
* hit, by the source's call. In the library only some 3.4% were active in any assay of this set; here they are far more common.

SMILES	FBW7 act	GPR151 ag	MITF inh	TEAD-YAP block
COc1ccccc1C(=O)N/N=C/c1cc([N+](=O)[O-])cc(OC)c1O	1	-1	-10	-21
CN(C)S(=O)(=O)c1ccc(S(=O)(=O)N2CCC3(CC2)OCCO3)cc1	0	1	5	16
COC(=O)c1cc(Nc2cccc(OC)c2)c2cc(Cl)ccc2n1	0	0	4	38*
O=C(CSc1nccc(=O)[nH]1)c1ccc(O)c(O)c1	0	-2	55*	2
Cc1cc(Br)c(S(=O)(=O)N2CCC(C)CC2)cc1C	2.1*	1	7	1
CC1(Cc2ccc(F)cc2)C(=O)Nc2ccc(-c3cccnc3)cc21 (configuration not stated)	0	0	6	38*
Cc1nc2ccc(NS(=O)(=O)c3ccc(O)c(C(=O)O)c3)cc2s1	0	0	35	10
COc1ccc(CNc2nc(Nc3ccc(N4CCOCC4)cc3)nc3cc(OC)c(OC)cc23)cc1	0	0	8	-8
COc1cccc(NC(=S)NC(=O)c2ccc(F)cc2)c1	0	-1	12	-58
O=C(NCCOc1ccccc1)c1cccc(Nc2ccc(-n3ccnc3)cc2)n1	0	2	11	61*
COc1ccc2cc3cc(C(=O)NC4CCN(Cc5ccccc5)CC4)oc3nc2c1	0	-1	-3	90*
O=C(NCC1CCCO1)c1ccc2c(=O)n(CC3CCCO3)c(SCC(=O)N3CCN(c4ccccc4)CC3)nc2c1 (configuration not stated)	0	0	9	32*
O=C(CSc1nnnn1-c1ccccc1)Nc1cccc(NC(=O)C23CC4CC(CC(C4)C2)C3)c1	0	-1	8	72*
CC1(Cc2cccc(F)c2)C(=O)Nc2ccc(-c3cccnc3)cc21 (configuration not stated)	0	4	23	40*
N#Cc1ccc(NC(=O)CN2CCSc3ccccc32)cc1	0	0	-6	0
O=C(CNc1ccc(I)cc1)N/N=C/c1ccc(O)cc1O	0	-1	10	56*
NC(=O)c1ccc(Nc2ncc(Cl)c(-c3ccccc3)n2)cc1	2.6*	0	18	-6
CCc1ccc(-c2csc(=Nc3ccc(F)cc3)n2Cc2ccco2)cc1	0	1	14	10
COc1ccccc1NC(=O)C1=C(C)NC2=C(C(=O)CC(C)(C)C2)C1c1cccc(O)c1 (configuration not stated)	2.4*	-1	11	1
COc1ccc(-c2nc3scc(CCNS(=O)(=O)c4ccc(F)cc4C)n3n2)cc1	0	2	-4	0
N#Cc1cc2c(nc1SCC(=O)N1CCOCC1)CCCCC2	0	0	-5	83*
Cc1noc(NS(=O)(=O)c2ccc(NC(=O)COc3cccc(Br)c3)cc2)c1C	1	1	20	-6
CCOC(=O)C1=C(C)NC(C)=C(C(=O)OCC)C1c1ccccc1F	2.1*	-1	17	5
Cc1ccc(C)c(N2CCN(C(=O)c3ccc(S(=O)(=O)c4ccc(F)cc4)c([N+](=O)[O-])c3)CC2)c1	0	0	15	44*
Cc1c(C(=O)OCCOC(C)C)[nH]c2c1C(=O)CC(C)(C)C2	0	1	-4	-6
SMILES	FBW7 act	GPR151 ag	MITF inh	TEAD-YAP block
CCc1ccc(/C(C)=N/N=C(N)N)cc1	0	0	-6	35*
O=C(NCc1ccccc1)c1cc2cc(-c3ccncc3)ccc2[nH]1	0	-1	-10	-4
CC(=O)c1cccc(-c2nc(NCc3ccccc3)c3ncn(-c4ccsc4)c3n2)c1	0	4	7	14
CC(=O)OC1c2cc(C)ccc2NC(c2ccccc2)C1(C)C (configuration not stated)	0	0	-1	63*
CCN(CC)C(=O)C1CCCN(c2nc(Nc3cc(OC)c(OC)c(OC)c3)c3ncn(C(C)C)c3n2)C1 (configuration not stated)	0	0	13	34*
Fc1cc(-c2nc(Nc3ccc(-n4cnc(-c5ccccn5)c4)cc3)ncc2F)cc(N2CCOCC2)c1	-2	0	7	54*
Oc1cccc(-c2cnc3ccc(NC4CCOCC4)nn23)c1	2.2*	0	9	33*
COc1ccc(-c2noc(CC(=O)Nc3cc(C)on3)n2)cc1	0	0	9	2
O=C(c1ccc([N+](=O)[O-])c(Cl)c1)N1CCN(Cc2ccc3c(c2)OCO3)CC1	0	0	30	51*
O=C(C1CC12CCN(Cc1nc3ccccc3[nH]1)CC2)N1CCN(c2ccccc2)CC1 (configuration not stated)	0	0	-6	1
CCCCC(CC)C(=O)Nc1ncc([N+](=O)[O-])s1 (configuration not stated)	0	0	10	44*
CCOC(=O)C(C(=O)Nc1ccc(Br)cc1)C1CCCCC1 (configuration not stated)	0	-2	9	4
Cc1ccc(NC(=O)COC(=O)CSC(=O)c2ccccc2)cc1	0	-1	7	6
CC(C)(C)NC(=O)c1ccccc1NC(=O)CCc1ccccc1	0	3	1	-7
Cc1ccc2c(c1)CN(CCNC(=O)c1cc(C(F)(F)F)[nH]n1)CC(C)O2 (configuration not stated)	0	-1	7	12
COc1cccc(C2=CC(c3cccc(OC)c3)n3nnnc3N2)c1 (configuration not stated)	0	1	-3	56*
O=C(O)c1cccc(COc2ccc(CO)cc2Cl)c1	1	-13	11	95*
O=C(NCCN1Cc2ccccc2OC(c2ccccc2)C1)c1cc[n+]([O-])cc1 (configuration not stated)	0	-1	12	-2
Cn1nnnc1Sc1ccc([N+](=O)[O-])c2cnccc12	0	0	-9	35*
Cc1ccc(NC(=O)Cn2ncc3c2-c2cc(C)ccc2OC3)nc1	0	-2	11	35*
c1ccc(CNc2nc(Nc3ccc4ncccc4c3)nc3c2ncn3-c2ccccc2)cc1	0	2	-4	-4
CC(=O)c1oc2ccc3c(C)cc(=O)oc3c2c1C	0	0	3	2
COc1ccc(CN(C)Cc2nc(CCc3ccccc3)no2)c2cccnc12	1	-1	6	35*
Cc1cc(C)nc(N/N=C/c2ccc(O)c(O)c2O)n1	-1	2	52*	12
NC(=O)c1sc2nc3c(c(-c4cccs4)c2c1N)CCC3	0	-1	3	44*
SMILES	FBW7 act	GPR151 ag	MITF inh	TEAD-YAP block
CCCNc1ccnc(Nc2ccncc2)n1	0	-1	3	36*
COc1ccc(S(=O)(=O)Oc2cccc(C=C3C(=O)NC(=S)NC3=O)c2)cc1	1	-1	5	6
COCCNCC(=O)N1c2ccccc2Sc2ccccc21	1	2	8	10
c1cncc(CNc2ccnc(Nc3ccc(N4CCOCC4)cc3)n2)c1	0	-1	10	-9
Oc1cccc(-c2nc3ccccc3s2)c1	0	-4	-5	92*
Cc1nn(C)cc1C(=O)N1CCC(c2[nH]ncc2-c2ccncc2)CC1	0	0	21	6
